Legend:
Assay in all cases: DAPPL (digital affinity profiling via proximity ligation, sequencing); 10 mM Tris-HCl pH 7.5, 50 mM NaCl, 1 mM DTT, 4% glycerol, room temperature, 30 min; GST-TFs on glutathione beads, 16-mer random dsDNA library, 0.1% formaldehyde crosslink after washing; high values mean tight binding
[1] = target: T1, FLI1 (Homo sapiens, UniProt Q01543 1-452); conditions: protein: recombinant; tags: N-terminal GST; dsDNA, one strand shown
T1 sequence: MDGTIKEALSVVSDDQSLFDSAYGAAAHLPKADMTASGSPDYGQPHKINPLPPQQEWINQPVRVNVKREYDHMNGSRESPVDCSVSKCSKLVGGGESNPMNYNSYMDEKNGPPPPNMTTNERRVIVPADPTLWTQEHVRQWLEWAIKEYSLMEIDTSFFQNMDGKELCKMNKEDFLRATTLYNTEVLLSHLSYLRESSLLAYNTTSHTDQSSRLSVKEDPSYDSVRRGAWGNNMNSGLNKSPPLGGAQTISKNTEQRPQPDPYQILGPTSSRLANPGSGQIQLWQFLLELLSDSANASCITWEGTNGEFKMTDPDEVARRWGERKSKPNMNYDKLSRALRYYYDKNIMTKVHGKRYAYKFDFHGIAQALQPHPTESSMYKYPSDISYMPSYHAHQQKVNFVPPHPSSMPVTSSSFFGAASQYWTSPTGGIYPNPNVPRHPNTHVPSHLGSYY
Outline: (§1)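 GST fusions of human transcription factors were expressed in yeast and captured with glutathione beads. Once given DNA barcodes and pooled alongside a tag-only sample, they were incubated for 30 min at room temperature with 200 nmole of a random double-stranded 16-mer DNA library in Tris/NaCl/DTT/glycerol buffer, then washed, crosslinked (0.1% formaldehyde), proximity-ligated, PCR-amplified and sequenced on an Illumina NextSeq500. The binding signal of each hexamer is its read frequency for a factor divided by its frequency for the tag-only sample.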

[2] = target: T2, ELK1 (Homo sapiens, UniProt P19419 1-428); conditions: protein: recombinant; tags: N-terminal GST; dsDNA, one strand shown
T2 sequence: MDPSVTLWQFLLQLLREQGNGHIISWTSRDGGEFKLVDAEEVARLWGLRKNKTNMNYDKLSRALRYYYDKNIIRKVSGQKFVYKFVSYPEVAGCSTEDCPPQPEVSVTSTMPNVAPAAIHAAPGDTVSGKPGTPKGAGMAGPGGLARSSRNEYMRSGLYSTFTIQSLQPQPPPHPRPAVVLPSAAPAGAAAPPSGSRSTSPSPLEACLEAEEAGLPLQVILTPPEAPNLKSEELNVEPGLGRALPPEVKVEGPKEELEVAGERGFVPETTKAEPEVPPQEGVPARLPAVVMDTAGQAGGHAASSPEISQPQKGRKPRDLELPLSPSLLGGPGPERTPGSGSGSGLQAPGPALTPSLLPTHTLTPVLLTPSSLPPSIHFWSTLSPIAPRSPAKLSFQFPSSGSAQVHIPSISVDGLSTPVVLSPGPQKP
Outline: as §1

[3] = target: T3, GABPA (Homo sapiens, UniProt Q06546 1-454); conditions: protein: recombinant; tags: N-terminal GST; dsDNA, one strand shown
T3 sequence: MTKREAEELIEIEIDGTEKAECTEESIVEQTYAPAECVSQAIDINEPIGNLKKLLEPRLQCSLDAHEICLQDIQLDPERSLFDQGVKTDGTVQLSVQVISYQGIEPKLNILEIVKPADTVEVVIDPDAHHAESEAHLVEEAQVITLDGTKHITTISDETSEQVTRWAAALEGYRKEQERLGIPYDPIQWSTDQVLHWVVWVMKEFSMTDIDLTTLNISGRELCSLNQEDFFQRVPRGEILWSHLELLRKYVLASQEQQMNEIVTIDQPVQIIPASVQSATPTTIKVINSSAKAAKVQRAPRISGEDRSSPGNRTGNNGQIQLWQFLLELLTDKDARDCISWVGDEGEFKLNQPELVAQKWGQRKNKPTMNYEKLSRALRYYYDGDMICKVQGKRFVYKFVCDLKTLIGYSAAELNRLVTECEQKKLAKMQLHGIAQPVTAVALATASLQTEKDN
Outline: as §1

[4] = target: T4, ERG (Homo sapiens, UniProt P11308 1-479); conditions: protein: recombinant; tags: N-terminal GST; dsDNA, one strand shown
T4 sequence: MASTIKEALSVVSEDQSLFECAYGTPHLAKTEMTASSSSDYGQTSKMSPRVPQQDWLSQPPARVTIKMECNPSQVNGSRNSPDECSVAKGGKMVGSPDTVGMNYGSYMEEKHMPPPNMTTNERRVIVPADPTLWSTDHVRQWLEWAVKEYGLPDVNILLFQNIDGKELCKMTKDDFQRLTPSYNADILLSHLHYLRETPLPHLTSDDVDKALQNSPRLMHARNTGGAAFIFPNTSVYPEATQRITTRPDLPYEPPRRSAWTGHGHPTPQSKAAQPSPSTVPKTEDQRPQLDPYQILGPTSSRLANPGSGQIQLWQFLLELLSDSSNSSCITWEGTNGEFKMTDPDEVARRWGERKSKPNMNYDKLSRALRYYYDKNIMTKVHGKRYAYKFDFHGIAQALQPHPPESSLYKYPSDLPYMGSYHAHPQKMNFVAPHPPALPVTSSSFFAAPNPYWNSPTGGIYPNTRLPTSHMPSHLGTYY
Outline: as §1

[5] = target: ELF1 (Homo sapiens, UniProt P32519 1-619); conditions: protein: recombinant; tags: N-terminal GST; dsDNA, one strand shown
ELF1, sequence (P32519 whole entry): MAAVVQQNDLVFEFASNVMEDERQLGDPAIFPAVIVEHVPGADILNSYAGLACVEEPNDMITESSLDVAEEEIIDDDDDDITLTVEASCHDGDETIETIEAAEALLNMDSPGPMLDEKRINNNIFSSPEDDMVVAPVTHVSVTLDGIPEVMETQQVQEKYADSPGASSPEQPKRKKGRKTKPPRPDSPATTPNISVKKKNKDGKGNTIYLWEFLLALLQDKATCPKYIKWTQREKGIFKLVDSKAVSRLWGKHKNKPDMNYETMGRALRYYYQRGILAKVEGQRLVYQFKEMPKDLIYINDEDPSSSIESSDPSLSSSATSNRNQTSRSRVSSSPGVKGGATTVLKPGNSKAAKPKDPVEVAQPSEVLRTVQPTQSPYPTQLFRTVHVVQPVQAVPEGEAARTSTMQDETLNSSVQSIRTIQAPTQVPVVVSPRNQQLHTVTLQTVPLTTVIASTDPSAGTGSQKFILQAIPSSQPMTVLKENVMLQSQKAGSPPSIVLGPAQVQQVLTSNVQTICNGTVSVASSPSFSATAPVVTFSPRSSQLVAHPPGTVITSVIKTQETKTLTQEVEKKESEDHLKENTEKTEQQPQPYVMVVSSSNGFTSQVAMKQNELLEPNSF
Outline: as §1

[6] = target: T5, EHF (Homo sapiens, UniProt Q9NZC4 1-300); conditions: protein: recombinant; tags: N-terminal GST; dsDNA, one strand shown
T5 sequence: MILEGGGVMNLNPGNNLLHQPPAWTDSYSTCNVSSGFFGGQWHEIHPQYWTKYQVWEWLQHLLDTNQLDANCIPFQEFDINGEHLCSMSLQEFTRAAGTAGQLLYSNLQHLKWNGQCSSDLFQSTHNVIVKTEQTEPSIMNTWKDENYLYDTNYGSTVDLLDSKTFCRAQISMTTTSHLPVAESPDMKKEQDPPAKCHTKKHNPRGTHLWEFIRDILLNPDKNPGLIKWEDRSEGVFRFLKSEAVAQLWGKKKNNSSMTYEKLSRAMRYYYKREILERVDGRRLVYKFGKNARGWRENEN
Outline: as §1

[7] = target: SPI1 (Homo sapiens, UniProt P17947 1-270); conditions: protein: recombinant; tags: N-terminal GST; dsDNA, one strand shown
Outline: as §1

[8] = target: SPIB (Homo sapiens, UniProt Q01892 1-262); conditions: protein: recombinant; tags: N-terminal GST; dsDNA, one strand shown
SPIB, sequence (Q01892 whole entry): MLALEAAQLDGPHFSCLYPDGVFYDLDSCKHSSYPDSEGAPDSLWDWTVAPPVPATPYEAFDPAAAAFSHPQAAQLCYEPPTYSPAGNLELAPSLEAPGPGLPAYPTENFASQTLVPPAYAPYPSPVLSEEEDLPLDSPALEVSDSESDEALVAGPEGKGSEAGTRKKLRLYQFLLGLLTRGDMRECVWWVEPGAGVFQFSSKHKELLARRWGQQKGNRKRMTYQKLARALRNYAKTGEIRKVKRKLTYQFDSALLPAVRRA
Outline: as §1

[9] = target: T6, ELK3 (Homo sapiens, UniProt P41970 1-407); conditions: protein: recombinant; tags: N-terminal GST; dsDNA, one strand shown
T6 sequence: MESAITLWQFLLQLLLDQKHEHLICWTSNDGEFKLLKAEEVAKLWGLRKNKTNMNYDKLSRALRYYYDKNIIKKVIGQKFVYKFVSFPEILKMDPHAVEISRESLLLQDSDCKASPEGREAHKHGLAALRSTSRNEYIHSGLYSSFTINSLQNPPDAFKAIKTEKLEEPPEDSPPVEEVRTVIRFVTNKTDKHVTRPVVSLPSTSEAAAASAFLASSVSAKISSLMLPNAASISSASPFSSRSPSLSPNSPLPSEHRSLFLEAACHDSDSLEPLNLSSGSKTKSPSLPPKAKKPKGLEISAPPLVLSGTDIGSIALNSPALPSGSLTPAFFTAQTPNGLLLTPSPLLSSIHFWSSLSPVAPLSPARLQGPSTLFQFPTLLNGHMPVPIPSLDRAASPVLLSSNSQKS
Outline: as §1

[10] = target: T7, FEV (Homo sapiens, UniProt Q99581 1-238); conditions: protein: recombinant; tags: N-terminal GST; dsDNA, one strand shown
T7 sequence: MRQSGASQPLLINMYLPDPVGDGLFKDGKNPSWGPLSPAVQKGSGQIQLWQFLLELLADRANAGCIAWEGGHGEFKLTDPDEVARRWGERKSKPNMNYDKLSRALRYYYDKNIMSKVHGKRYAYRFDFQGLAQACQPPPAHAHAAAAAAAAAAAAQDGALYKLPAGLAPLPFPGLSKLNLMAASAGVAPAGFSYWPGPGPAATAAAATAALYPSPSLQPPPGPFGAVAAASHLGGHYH
Outline: as §1

[11] = target: ETV5 (Homo sapiens, UniProt P41161 1-510); conditions: protein: recombinant; tags: N-terminal GST; dsDNA, one strand shown
ETV5, sequence (P41161 whole entry): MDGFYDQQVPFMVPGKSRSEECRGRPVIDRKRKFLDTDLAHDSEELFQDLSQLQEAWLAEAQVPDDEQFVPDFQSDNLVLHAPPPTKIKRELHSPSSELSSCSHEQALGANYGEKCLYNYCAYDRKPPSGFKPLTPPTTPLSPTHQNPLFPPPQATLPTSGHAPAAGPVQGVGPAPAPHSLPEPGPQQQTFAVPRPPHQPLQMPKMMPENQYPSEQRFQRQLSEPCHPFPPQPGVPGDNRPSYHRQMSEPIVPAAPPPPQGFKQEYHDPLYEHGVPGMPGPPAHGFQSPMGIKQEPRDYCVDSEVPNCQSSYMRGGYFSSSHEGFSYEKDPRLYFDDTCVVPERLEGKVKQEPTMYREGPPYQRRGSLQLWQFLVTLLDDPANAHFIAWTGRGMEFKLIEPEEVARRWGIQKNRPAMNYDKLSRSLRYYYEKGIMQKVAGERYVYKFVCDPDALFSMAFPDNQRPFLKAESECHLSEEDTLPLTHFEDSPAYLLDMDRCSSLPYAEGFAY
Outline: as §1

[12] = target: HSF1 (Homo sapiens, UniProt Q00613 1-529); conditions: protein: recombinant; tags: N-terminal GST; chain copies: 3; dsDNA, one strand shown
HSF1, sequence (Q00613 whole entry): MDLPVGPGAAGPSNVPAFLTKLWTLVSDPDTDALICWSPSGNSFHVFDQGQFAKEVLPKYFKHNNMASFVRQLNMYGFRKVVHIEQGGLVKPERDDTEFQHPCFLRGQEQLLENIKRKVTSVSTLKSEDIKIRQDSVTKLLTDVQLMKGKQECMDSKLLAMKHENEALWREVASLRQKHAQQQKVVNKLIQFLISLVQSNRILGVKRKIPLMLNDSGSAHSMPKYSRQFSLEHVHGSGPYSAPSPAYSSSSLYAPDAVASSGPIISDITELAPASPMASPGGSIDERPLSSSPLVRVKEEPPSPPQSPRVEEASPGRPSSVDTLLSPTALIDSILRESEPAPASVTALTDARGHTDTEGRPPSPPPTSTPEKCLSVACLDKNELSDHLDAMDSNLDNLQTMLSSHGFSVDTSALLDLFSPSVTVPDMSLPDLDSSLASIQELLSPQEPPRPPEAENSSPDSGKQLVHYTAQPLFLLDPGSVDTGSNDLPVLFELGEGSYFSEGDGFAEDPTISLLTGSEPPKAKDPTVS
Outline: as §1

[13] = target: T8, SPIC (Homo sapiens, UniProt Q8N5J4 1-248); conditions: protein: recombinant; tags: N-terminal GST; dsDNA, one strand shown
T8 sequence: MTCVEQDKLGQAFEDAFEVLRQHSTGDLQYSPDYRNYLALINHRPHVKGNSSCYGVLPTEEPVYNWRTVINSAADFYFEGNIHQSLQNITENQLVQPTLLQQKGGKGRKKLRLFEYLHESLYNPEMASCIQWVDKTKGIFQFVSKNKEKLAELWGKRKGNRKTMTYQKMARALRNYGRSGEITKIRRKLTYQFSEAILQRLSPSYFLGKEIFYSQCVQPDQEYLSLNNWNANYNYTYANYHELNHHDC
Outline: as §1

[14] = target: ELF4 (Homo sapiens, UniProt Q99607 1-663); conditions: protein: recombinant; tags: N-terminal GST; dsDNA, one strand shown
ELF4, sequence (Q99607 whole entry): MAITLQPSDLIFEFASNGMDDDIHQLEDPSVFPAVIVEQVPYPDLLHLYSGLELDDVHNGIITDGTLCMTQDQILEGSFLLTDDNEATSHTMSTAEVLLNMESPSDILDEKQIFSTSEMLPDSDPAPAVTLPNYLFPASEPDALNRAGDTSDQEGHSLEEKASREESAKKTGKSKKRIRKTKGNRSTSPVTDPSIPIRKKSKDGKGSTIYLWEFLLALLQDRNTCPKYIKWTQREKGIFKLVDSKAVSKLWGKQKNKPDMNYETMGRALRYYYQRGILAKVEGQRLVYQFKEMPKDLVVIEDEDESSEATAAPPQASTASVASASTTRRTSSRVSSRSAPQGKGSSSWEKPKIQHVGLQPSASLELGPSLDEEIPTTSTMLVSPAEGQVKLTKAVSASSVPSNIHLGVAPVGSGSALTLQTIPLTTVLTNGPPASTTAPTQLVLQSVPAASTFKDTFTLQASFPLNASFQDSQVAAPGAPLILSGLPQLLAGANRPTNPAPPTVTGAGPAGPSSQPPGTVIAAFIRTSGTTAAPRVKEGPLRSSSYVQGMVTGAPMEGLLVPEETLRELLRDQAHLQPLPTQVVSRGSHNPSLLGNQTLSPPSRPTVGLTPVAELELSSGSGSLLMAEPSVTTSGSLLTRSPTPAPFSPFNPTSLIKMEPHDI
Outline: as §1

[15] = target: T9, ELK4 (Homo sapiens, UniProt P28324-2 1-405); conditions: protein: recombinant; tags: N-terminal GST; dsDNA, one strand shown
T9 sequence: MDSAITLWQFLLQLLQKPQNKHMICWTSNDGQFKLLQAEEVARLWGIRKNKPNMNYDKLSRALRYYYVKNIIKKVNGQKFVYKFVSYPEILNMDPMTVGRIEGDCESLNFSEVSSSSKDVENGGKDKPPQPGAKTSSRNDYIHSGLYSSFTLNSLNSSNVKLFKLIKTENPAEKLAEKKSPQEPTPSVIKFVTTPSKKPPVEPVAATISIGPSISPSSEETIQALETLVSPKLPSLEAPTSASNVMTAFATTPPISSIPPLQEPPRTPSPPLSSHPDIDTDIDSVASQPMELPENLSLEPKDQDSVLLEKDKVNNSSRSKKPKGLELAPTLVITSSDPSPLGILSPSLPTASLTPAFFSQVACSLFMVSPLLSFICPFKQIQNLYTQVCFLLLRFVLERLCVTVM
Outline: as §1

[16] = target: T10, ETV2 (Homo sapiens, UniProt O00321 1-342); conditions: protein: recombinant; tags: N-terminal GST; dsDNA, one strand shown
T10 sequence: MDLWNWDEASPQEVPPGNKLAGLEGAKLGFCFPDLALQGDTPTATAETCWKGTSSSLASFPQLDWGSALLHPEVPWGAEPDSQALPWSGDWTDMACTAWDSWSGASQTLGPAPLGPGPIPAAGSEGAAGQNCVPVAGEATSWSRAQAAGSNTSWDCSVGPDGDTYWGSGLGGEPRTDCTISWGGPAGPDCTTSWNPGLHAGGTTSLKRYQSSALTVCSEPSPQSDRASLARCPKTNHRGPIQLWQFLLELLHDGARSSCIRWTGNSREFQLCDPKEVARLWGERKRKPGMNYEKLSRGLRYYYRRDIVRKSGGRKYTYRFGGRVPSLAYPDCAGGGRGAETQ
Outline: as §1

[17] = target: T11, ELF3 (Homo sapiens, UniProt P78545 1-371); conditions: protein: recombinant; tags: N-terminal GST; dsDNA, one strand shown
T11 sequence: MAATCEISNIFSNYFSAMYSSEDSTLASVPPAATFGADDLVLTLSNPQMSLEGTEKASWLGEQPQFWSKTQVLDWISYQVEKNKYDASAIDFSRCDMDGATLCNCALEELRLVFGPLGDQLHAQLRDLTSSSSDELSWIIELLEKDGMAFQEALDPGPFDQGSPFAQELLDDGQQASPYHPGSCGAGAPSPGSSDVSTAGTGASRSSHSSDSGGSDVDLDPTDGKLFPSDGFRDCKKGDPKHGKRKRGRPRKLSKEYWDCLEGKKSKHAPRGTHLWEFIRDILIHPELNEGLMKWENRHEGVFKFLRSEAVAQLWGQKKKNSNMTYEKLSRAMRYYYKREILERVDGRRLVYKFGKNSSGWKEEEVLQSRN
Outline: as §1

[18] = target: ETV1 (Homo sapiens, UniProt P50549 1-477); conditions: protein: recombinant; tags: N-terminal GST; dsDNA, one strand shown
ETV1, sequence (P50549 whole entry): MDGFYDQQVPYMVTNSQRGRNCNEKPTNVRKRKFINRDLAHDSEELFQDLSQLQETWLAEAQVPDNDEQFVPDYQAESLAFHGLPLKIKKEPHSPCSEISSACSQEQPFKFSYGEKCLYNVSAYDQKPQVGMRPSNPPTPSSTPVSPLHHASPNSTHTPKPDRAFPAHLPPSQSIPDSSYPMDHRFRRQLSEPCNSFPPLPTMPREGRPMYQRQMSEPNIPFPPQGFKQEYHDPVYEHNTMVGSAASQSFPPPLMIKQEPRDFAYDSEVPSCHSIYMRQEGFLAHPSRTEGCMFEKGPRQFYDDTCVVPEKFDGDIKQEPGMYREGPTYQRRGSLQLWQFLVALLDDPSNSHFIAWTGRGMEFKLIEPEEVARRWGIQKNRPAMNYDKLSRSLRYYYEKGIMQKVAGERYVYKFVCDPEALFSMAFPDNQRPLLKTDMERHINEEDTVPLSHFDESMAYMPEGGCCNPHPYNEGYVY
Outline: as §1

GACCTC
binding signal [1]: 1.22 fold enrichment (6-mer frequency, TF over GST control)
binding signal [2]: 1.35 fold enrichment (6-mer frequency, TF over GST control)
binding signal [3]: 1.35 fold enrichment (6-mer frequency, TF over GST control)
binding signal [4]: 1.38 fold enrichment (6-mer frequency, TF over GST control)
binding signal [5]: 1.39 fold enrichment (6-mer frequency, TF over GST control)
binding signal [6]: 1.31 fold enrichment (6-mer frequency, TF over GST control)
binding signal [7]: 1.36 fold enrichment (6-mer frequency, TF over GST control)
binding signal [8]: 1.42 fold enrichment (6-mer frequency, TF over GST control)
binding signal [9]: 1.33 fold enrichment (6-mer frequency, TF over GST control)
binding signal [10]: 1.41 fold enrichment (6-mer frequency, TF over GST control)
binding signal [11]: 1.42 fold enrichment (6-mer frequency, TF over GST control)
binding signal [12]: 1.17 fold enrichment (6-mer frequency, TF over GST control)
binding signal [13]: 1.18 fold enrichment (6-mer frequency, TF over GST control)
binding signal [14]: 1.4 fold enrichment (6-mer frequency, TF over GST control)
binding signal [15]: 1.38 fold enrichment (6-mer frequency, TF over GST control)
binding signal [16]: 1.51 fold enrichment (6-mer frequency, TF over GST control)
binding signal [17]: 1.45 fold enrichment (6-mer frequency, TF over GST control)
binding signal [18]: 1.38 fold enrichment (6-mer frequency, TF over GST control)
